A selection: hits, their analogues and other compounds. The true share with any hit is near 6.9%.
Mdm2-MdmX inh: human Mdm2/MdmX binding inhibition. O15151+Q00987. SaOS-2 split-luciferase Mdm2/MdmX complementation, luminescence. inhibition, % at 8 µM. 3% of 330,000 active. AID 485346;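 active = inhibition of at least 50% at 8 µM in the primary screen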
SKKanGAS inh: SKKanGAS growth inhibition; inhibition, % at 7.5 µM; AID 1662; 1.3% of 300,000 active; S. pyogenes SKKanGAS, kanamycin growth, BacTiter-Glo, 6 h;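 active = mean replicate score, as percent of positive control median, at least 50; inconclusive = mean below 50 but one replicate at or above 50; inactive = mean and every replicate below 50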;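 note: strain carries kanamycin resistance gene driven by streptokinase promoter and grows in 40 µg/ml kanamycin; loss of luminescence reflects streptokinase promoter inhibition or plain growth inhibition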
MPTP inh: inhibitors of mitochondrial permeability transition pore; isolated mouse mitochondria, Ca2+ swelling absorbance, 30 min; inhibition, % at 10 µM; 1.4% of 360,000 active; AID 602449;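 active = inhibition of 50% or more, scaled per plate between neutral and stimulator controls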
NR3A LBD binder: modulates the human NR3A ligand-binding domain | 2.5% of 340,000 active | Tm shift relative to glycine control, % at 25 µM | NR3A LBD differential scanning fluorimetry, Tm shift; 0% = protein alone, 100% = glycine-bound protein;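 active = melting temperature shift of at least 10% of the positive control shift, at one fixed dose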
CSC inhib: cancer stem cell inhibition; cancer stem cell-like cells viability, luminescence; 1.1% of 300,000 active; inhibition, % at 7.5 µM; in the data active = inhibition above about 75%; inconclusive = no clear call, values can overlap the other calls; tested in HMLE shEcad cells
Beta apoptosis: blocks beta cell apoptosis | protection from apoptosis, % (no concentration beside the values) | INS-1E cytokine-induced death, ATP luminescence, 48 h; percent of positive-control rescue, neutral wells zero | 0.8% of 300,000 active;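 active = Every replicate reaches about 75%, or at least half do and their mean reaches it too, limit read from the data; inconclusive = At least half of replicates reach the limit but their mean does not; inactive = Under half of replicates reach the limit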;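 note: higher means more ATP so stronger rescue from cytokine killing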
Mdm2-MdmX conf: confirmation of human Mdm2/MdmX interaction inhibitors. AID 489028. shares compounds with Mdm2-MdmX inh. inhibition, % at 8 µM. 55% of 10,000 active. Mdm2-MdmX binding, luminescent assay; in the data active = inhibition above about 40%
Full FLuc ctr: inhibits full-length luciferase, flagging false Mdm2/MdmX hits; 77% of 6,200 active; inhibition, % at 8 µM; SaOS-2 full-length luciferase counterscreen, luminescence; shares compounds with Mdm2-MdmX inh;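 active = mean inhibition at 8 µM reaching about 37%, which flags the compound as non-specific, limit read from the data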;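 note: p53-null SaOS-2 cells with luciferase driven by a doxycycline-inducible promoter; compound on cells about two nights before reading with doxycycline added after day one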
Numbers stand for hits; n = inactive; u = inconclusive; x = no result given.

SMILES	Mdm2-MdmX inh	SKKanGAS inh	MPTP inh	NR3A LBD binder	CSC inhib	Beta apoptosis	Mdm2-MdmX conf	Full FLuc ctr
O=[N+]([O-])c1ccc(/C=N/Nc2nc(N3CCOCC3)nc(N3CCOCC3)n2)cc1	n	n	n	x	n	n	x	x
N#CCC(=O)Nc1ccc(C(=O)Nc2cccc(S(N)(=O)=O)c2)cc1	n	n	n	n	n	n	x	x
Cc1ccc(S(=O)(=O)N2c3ccccc3OCC2c2ccccc2)cc1 (centres undefined)	56	n	n	n	n	n	58	55
Cn1c(SC2=CS(=O)(=O)c3ccccc32)nc2ccccc21	70.3	n	n	n	n	n	53.1	n
CCOC(=O)c1ccc(NC(=S)Nc2cccc(C)n2)cc1	n	n	n	n	n	n	x	x
O=C(CSc1ccccc1)Nc1ccc(Cl)c(S(=O)(=O)N2CCOCC2)c1	n	x	n	n	n	n	x	x
COc1ccccc1/C=C1\SC(=S)N(CCC(=O)Nc2ccc(C(=O)O)c(O)c2)C1=O	n	n	n	n	n	n	x	x
c1cncc(CNc2ncnc3ccc(-c4ccoc4)cc23)c1	70	x	n	n	n	n	69	51
Cc1c(NS(=O)(=O)c2cc(C(=O)NCCN(C)C)ccc2Cl)c(=O)n(-c2ccccc2)n1C	n	n	n	n	n	n	x	x
O=[N+]([O-])c1cccc(/C=N/Nc2nc(N3CCOCC3)nc(N3CCOCC3)n2)c1	n	n	n	n	n	n	x	x
CCCCCCCN(C(=O)CCl)c1cccc(C)c1	99.3	n	n	n	n	n	97.2	n
CCN1CCN(Cc2ccc(NC(=O)c3cc(NC(=O)C4=NN(c5ccccc5)C(=O)C4)cc(OC)c3)cc2C(F)(F)F)CC1	n	n	n	n	n	n	x	x
O=C(O)c1cc2ccccc2c(N=Nc2cccnc2)c1O	61	n	n	n	n	n	n	x
O=C(CCN1C(=O)/C(=C/c2ccc(F)cc2)SC1=S)NNC(=O)c1ccncc1	n	n	n	n	n	n	x	x
COc1ccc(CCNc2cc(C)[nH]c(=O)c2)cc1OC	n	n	n	n	n	n	x	x
COc1ccc(NC(=O)/C(C#N)=C\C=C\c2ccco2)cc1	51	n	n	n	u	n	53	58
Cc1ccc(Cn2c(CCNc3nc(-c4ccc(Cl)c([N+](=O)[O-])c4)cs3)nc3cc(Cl)c(Cl)cc32)cc1	93	n	n	n	n	n	n	x
O=C(N/N=C/C=C/c1ccccc1)c1n[nH]c2c1CCC2	63	n	n	n	77	n	56	95
CCn1c(O)c(/C=C2\C=NN=C2c2ccc(C)cc2)sc1=S	82	n	n	12	n	n	63	97
Cc1ccc(C(=O)NCCN2C3=NC[C@H](C(C)C)N3C[C@H]2Cc2ccc(O)cc2)cc1Br	n	n	n	n	n	n	x	x
CCOc1cc(S(=O)(=O)n2ccc(C)n2)ccc1Br	81	n	n	n	n	x	n	x
N#Cc1c(-c2ccccc2)nc(-c2ccccc2)nc1N1CCOCC1	n	n	n	n	n	n	x	x
CCOc1ncccc1C(=O)N1CCN(c2cc(Cl)ccc2C)CC1	61	n	n	n	n	n	59	81
COc1cc(C(=O)NCC(c2cccs2)N2CCOCC2)ccc1OCc1ccccc1 (centres undefined)	x	x	n	x	x	x	x	x
CN(Cc1cccc(Cl)c1Cl)C(=O)c1ccccc1SCC(=O)N1CCCC1	x	x	n	n	x	x	x	x
SMILES	Mdm2-MdmX inh	SKKanGAS inh	MPTP inh	NR3A LBD binder	CSC inhib	Beta apoptosis	Mdm2-MdmX conf	Full FLuc ctr
CCOC(=O)c1ccc(N=c2sc(C(=O)OC)cc(=O)n2-c2ccc(C(=O)OCC)cc2)cc1	82.9	n	n	n	n	n	n	x
CCC(C)NC(=O)C1(O)c2cc(Br)ccc2NC(=O)N1c1cccc(OC)c1 (centres undefined)	n	n	n	n	n	n	x	x
CC(C)(C)C1C/C(=C/c2ccccn2)C(=O)/C(=C/c2ccccn2)C1 (centres undefined)	100	n	n	n	n	109	100	51
CC(=O)Nc1ccc(NC(=O)c2ccc(C3SCC(=O)N3CCc3ccccc3)cc2)cc1 (centres undefined)	n	n	n	n	n	n	x	x
O=c1c2c(n3nnnc3n1-c1ccccc1)-c1ccccc1CC21CCCC1	n	n	n	n	n	n	x	x
Cc1ccc(NC(=O)COc2ccccc2)cc1Cl	n	n	n	n	n	n	x	x
O=C(CN1C(=O)S/C(=C\C=C\c2ccccc2)C1=O)Nc1cccc(O)c1	99	n	n	27	93	n	n	x
CCOc1ccc(-n2c(N)c(-c3nc4ccccc4n3C)c3nc4ccccc4nc32)cc1	63	n	n	n	n	n	59	66
COCCNc1nc2c(-c3cccc(C(F)(F)F)c3)nnn2c2ccccc12	n	n	n	n	n	n	x	x
CC(=O)N(C(C)=O)c1ncc2c([nH]c3ccccc32)c1C#N	81.8	n	n	n	n	n	85.8	n
Cc1ccc(CS(=O)(=O)c2ncc(Cl)c(C(=O)Nc3ccc(OC(F)F)cc3)n2)cc1	91	54	n	n	105	n	86	54
COc1ccc(/C=C2\N=C(SC)N(c3ccccc3OC)C2=O)cc1	98	n	n	n	n	n	94	47
COC(CN(C(=O)CCl)C(C(=O)NC1CCCCC1)c1ccccc1C)OC (centres undefined)	83	n	n	n	n	n	62	44
CCCCNc1c(-c2ccc(OC)c(SC3CCCCC3)c2)nc2cc(C)ccn12	63.6	72.0	n	n	92.4	n	n	x
CCOC(=O)c1sc2nc(CSc3ccccc3)nc(NCCN(C)C)c2c1C	51	n	n	n	n	n	n	x
CCC(CO)Oc1cc(NCc2ccccc2)c2ncn(C(C)C)c2c1 (centres undefined)	n	x	n	n	x	n	x	x
O=C(O)[C@H](Cc1c[nH]c2ccccc12)Nc1ncccc1[N+](=O)[O-]	n	n	n	n	n	n	x	x

Assay outcomes from PubChem BioAssay.
